Compound activity as filed in PubChem.
ATG4B inhibitor: ATG4B (human) cysteine protease inhibition; actives 0.51% (n = 340,000); ATG4B cleavage of LC3-PLA2, NBD-HPC fluorescence, 1 h; inhibition, % at 8.33 µM; in the data active = inhibition above about 40%
Target sequence (Q9Y4P1 whole entry, looked up): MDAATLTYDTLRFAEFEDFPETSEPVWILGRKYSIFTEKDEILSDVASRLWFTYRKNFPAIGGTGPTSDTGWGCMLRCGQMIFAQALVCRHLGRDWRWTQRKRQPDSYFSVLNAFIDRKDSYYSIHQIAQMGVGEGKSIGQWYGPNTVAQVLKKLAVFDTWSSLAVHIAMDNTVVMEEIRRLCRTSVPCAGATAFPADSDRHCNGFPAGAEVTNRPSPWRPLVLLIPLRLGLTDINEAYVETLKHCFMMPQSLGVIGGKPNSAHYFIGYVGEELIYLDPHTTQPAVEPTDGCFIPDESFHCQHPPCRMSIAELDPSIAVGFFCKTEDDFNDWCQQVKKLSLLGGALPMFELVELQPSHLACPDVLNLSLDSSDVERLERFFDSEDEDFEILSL
PfHsp90 yeast 2: growth inhibition of yeast expressing Plasmodium Hsp90. S. cerevisiae expressing PfHsp90, BacTiter-Glo ATP, 48 h; yeast lacking PDR1 and PDR3 efflux regulators. inhibition, % at 9.4 µM. actives 0.32% (n = 310,000). AID 504621;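 active = every replicate shows inhibition above about 80%, whatever the replicate mean, limit read from the data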;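 also: 0% = DMSO neutral controls and 100% = 20 µM radicicol positive controls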
tim23-1 inh: tim23-1 yeast growth inhibition; S. cerevisiae tim23-1 growth, BacTiter-Glo luminescence, 24 h; inhibition, % at 20 µM; actives 1.3% (n = 330,000); AID 463212;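 active = growth inhibition of the mutant yeast at or above 50%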;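 also: temperature-sensitive mutant grown at 25 °C; plate controls were DMSO-treated mutant yeast for no effect and medium wells lacking yeast for full effect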
SKKanGAS inh: blocks kanamycin growth of S. pyogenes SKKanGAS strain; actives 1.3% (n = 300,000); BacTiter-Glo, 6 h; AID 1662; inhibition, % at 7.5 µM;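 active = mean replicate score, as percent of positive control median, at least 50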;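 also: strain carries kanamycin resistance gene driven by streptokinase promoter and grows in 40 µg/ml kanamycin; loss of luminescence reflects streptokinase promoter inhibition or plain growth inhibition; 0% = median of DMSO wells and 100% = positive control at its reference dose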
tim10-1 inh: growth inhibitors of tim10-1 mutant yeast. S. cerevisiae tim10-1 ts strain growth, BacTiter-Glo, 24 h. inhibition, % at 20 µM. actives 2.2% (n = 330,000). AID 463190;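 active = inhibition of at least 40%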;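 also: mutant grown at 25 °C; 0% = DMSO wells with yeast and 100% = wells holding no yeast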
TIM10 inh: TIM10 yeast growth inhibition. AID 463195. S. cerevisiae TIM10 strain growth, BacTiter-Glo luminescence, 24 h. actives 1.4% (n = 330,000). inhibition, % at 10 µM;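 active = inhibition of 40% or more at the single tested concentration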;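 also: wild-type TIM10 isogenic control strain grown at permissive 25 °C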
tim23-1 confirm: confirmation of tim23-1 mutant yeast growth inhibitors. shares compounds with tim23-1 inh. S. cerevisiae tim23-1 growth, BacTiter-Glo luminescence, 24 h. inhibition, % at 20 µM. actives 83% (n = 4,400);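 active = inhibition above about 39% in either of two replicate wells at 20 µM, limit read from the data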;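 also: temperature-sensitive tim23-1 mutant grown at 25 °C; 0% = DMSO wells with yeast and 100% = medium wells without yeast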
* marks the source's active call; other numbers are inactive results; / = not tested or not shown. Shown are actives, neighbours in structure and some others; about 4.7% of the full set was active somewhere.

SMILES	ATG4B inhibitor	PfHsp90 yeast 2	tim23-1 inh	SKKanGAS inh	tim10-1 inh	TIM10 inh	tim23-1 confirm
O=C(N/N=C/c1ccc([N+](=O)[O-])s1)c1ccncc1	-6	2	63*	-3	34	39	67*
Clc1cccc(Cl)c1C1Nc2cccc3cccc(c23)N1	20	-6	53*	59*	29	30	75*
CCCCNC(c1ccccc1)c1ccncc1 (stereo unspecified)	-6	-48	5	-10	-8	-6	/
COc1ccc2cc(C[C@@H]3CC[C@@H](CNC(N)=O)O3)ccc2c1	38	-5	32	/	12	-9	/
O=C(NOC(=O)c1ccccc1)c1ccccc1	-10	-68	64*	-2	28	11	34
O=C(N/N=C/c1cccs1)c1cc(-c2cccc3ccccc23)n[nH]1	18	8	51*	-5	-40	-5	48*
CCOC(=O)CSc1ccc2nnc(-c3cccs3)n2n1	-10	-3	-3	-1	3	-1	/
COCCn1c(C)cc(C(=O)COC(=O)c2ccc([N+](=O)[O-])o2)c1C	1	18	52*	1	23	20	59*
CC(=O)Nc1ccc(NC(C)=O)s1	-5	-14	21	-3	4	2	/
Cc1cnn(-c2nc(-c3ccccc3)cc(-c3ccccc3)n2)c1	17	-49	52*	76*	39	36	56*
CCOc1ccc2nc(SCC(=O)N3CCCc4ccccc43)sc2c1	-2	-16	24	2	21	3	/
CC(C)Cn1cnc2c(c(-c3ccccc3)c(-c3ccccc3)n2Cc2ccco2)c1=N	-1	4	76*	-1	31	-13	41*
Cc1cc(NC(=O)COc2ccccc2C)ccc1NC(=O)c1cccs1	-3	21	54*	5	22	20	63*
COC(=O)c1cc(OCC(=O)Nc2ccc3c(c2)CCC3)cc(C(=O)OC)c1	-5	-4	15	/	0	0	/
O=Cc1cccnc1SCc1ccccc1	11	-7	57*	9	17	15	61*
CC(NC(=O)/C=C/c1cnc2ccccc2n1)C12CC3CC(CC(C3)C1)C2 (stereo unspecified)	-1	-12	60*	14	35	39	50*
Cc1cc(NC(=O)c2ccc([N+](=O)[O-])o2)ccc1NC(=O)c1ccco1	-6	-2	/	-14	/	/	/
COc1cc(/C=C2/CCCC(C(=O)C(F)(F)F)=C2O)ccc1O	0	-27	13	-9	29	18	/
CCCC(=O)Nc1ccc(C(=O)NNC(=S)NC(=O)c2cccs2)cc1	-11	5	8	33	-8	18	/
CN1C(=O)CSc2ccc(NC(=O)NCc3cccnc3)cc21	0	-10	18	0	-10	1	/
CCOC(=O)c1sc(Nc2cccc(Cl)c2)nc1C	0	0	34	-12	30	5	/
O=C1/C(=C\c2ccc(O)cc2)SC(=S)N1Cc1ccccc1	3	49	55*	8	-13	19	14
O=c1cc(-c2cccc(Br)c2)nc(-c2ccccc2F)o1	46*	-7	63*	1	30	21	57*
CCc1cc(=O)oc2c(CN3CCN(C)CC3)c(O)c(Cl)cc12	8	/	-1	3	12	-5	/
CCOC(=O)Nc1nc(-c2ccccc2)c(C(=O)c2ccc(Cl)cc2)s1	22	-18	53*	36	34	34	59*
SMILES	ATG4B inhibitor	PfHsp90 yeast 2	tim23-1 inh	SKKanGAS inh	tim10-1 inh	TIM10 inh	tim23-1 confirm
Cc1nn(-c2ccccc2)c2c1C(c1cccs1)C(C#N)=C(N)O2 (stereo unspecified)	-9	-1	61*	9	24	32	60*
CCc1ccc2c(c1)C(=O)C(=O)N2CCS(=O)(=O)c1ccccc1	-6	0	17	0	11	11	/
Cc1ccccc1NC(=S)N(Cc1cccnc1)Cc1ccco1	0	11	8	2	11	6	/
FC(F)(F)c1cc(Nc2ccccc2)nc(-c2ccccn2)n1	-5	9	51*	77*	22	35	34
CC(=O)Nc1ccc2sc(NC(=O)CN3CCOCC3)nc2c1	1	14	-12	1	-4	-1	/
CCCCN(C(=O)c1ccc2c(c1)OCCO2)c1c(N)n(CC(C)C)c(=O)[nH]c1=O	-6	/	58*	11	12	6	58*
O=C(Nc1ccc2nc(-c3ccc(Br)o3)[nH]c2c1)c1ccco1	2	4	57*	1	7	38	66*
Cc1nnc(NC(=O)CCNC(=O)c2ccccc2Cl)s1	-1	-13	4	-4	-6	0	/
Cc1ccc(-c2nc(-c3ccccc3)no2)cc1	-6	5	11	4	11	2	/
C=C(C)Cn1cnc2cc(C)c(C)cc21	-6	-5	-1	-8	16	5	/
CCOC(=O)C1(CCCc2ccccc2)CCN(C(=O)CSC)CC1	-1	-5	26	-7	0	4	/
Cc1ccccc1NC(=S)c1nc2ccccc2[nH]1	28	-57	/	19	/	/	/
Cc1ccc(CC(=O)Nc2cc(C)ccn2)cc1	7	-15	4	0	1	0	/
CC(C)C(=O)N1CCC(n2nccc2NC(=O)CCOc2ccccc2)CC1	-5	-9	-3	11	-3	1	/
O=C(N/N=C/CCc1ccccc1)c1ccccc1	-4	-3	55*	-2	-3	6	6
CSCC(=O)N1CCCC(CO)(Cc2ccccc2C)C1 (stereo unspecified)	3	-2	17	4	9	-6	/
O=S(=O)(Nc1cccc(-c2nc3cccnc3s2)c1)c1ccc2c(c1)OCCO2	-13	-23	58*	24	39	29	52*
COc1ccc(C(C[N+](=O)[O-])c2c(-c3ccccc3)cc3ccccn23)cc1 (stereo unspecified)	-4	/	63*	-1	40	38	78*
Brc1cccc(-c2n[nH]c(-c3ccccc3)n2)c1	-10	-38	69*	0	24	23	48*
Cc1ccc(S(=O)(=O)/C(C#N)=C/c2c(Oc3ccc(Cl)cc3)nc3c(C)cccn3c2=O)cc1	/	/	50*	2	2	-12	24
O=C(C(=C1NCCN1)n1cncn1)c1ccccc1	-11	16	-9	1	6	1	/
COc1ccc(C(C[N+](=O)[O-])c2c(-c3ccccc3)cc3ccccn23)cc1OC (stereo unspecified)	9	/	50*	0	35	31	62*
CCOc1ccc(C(NC(=O)c2ccco2)c2ccc(OC)c(OC)c2)cc1 (stereo unspecified)	-8	-4	-3	1	-13	-33	/
